Screening data deposited in PubChem by National Center for Advancing Translational Sciences (NCATS).
MARV entry inh: qHTS for Inhibitors of binding or entry into cells for Marburg Virus; Potency, µM (series often up to 49.2 µM), inactives show at the top dose activity change, negative = inhibition, most hits filed as inhibitors; Marburg virus pseudotype entry/binding inhibition, cell-based; 18,000 tested, 6.5% active
Lassa entry: qHTS for Inhibitors of binding or entry into cells for Lassa Virus; Lassa virus pseudotyped entry inhibition, cell-based qHTS; 18,000 tested, 4.1% active; AID 720533, 2013; Potency, µM (highest dose often 49.2 µM), inactives show at the top dose activity change, negative = inhibition, usual class: inhibitors
Active calls of the source: *; ? = inconclusive; . = no result shown; ! = a repeat was not active; [ ] = dose if it differs, or a comment. An excerpt weighted towards active compounds, which were near 8.6% of everything screened. Calls come from the whole dose curve; tested in HEK293 cells. % is set by controls: 0 for no effect and ±100 for the full control effect; potency is the fitted concentration of half-maximal effect.

SMILES	MARV entry inh	Lassa entry
CCN1C[C@]2(C)CC[C@H](OC)[C@@]34[C@@H]2[C@H](OC(C)=O)[C@]2(OCO[C@@]25C[C@@H](OC)[C@@H]2C[C@@]3(O)[C@H]5[C@@H]2OC)[C@H]14	-12.4%[17.8 µM]	2.5%[17.8 µM]
COc1cccc([C@@H]2Oc3ccc(Br)cc3C(=O)[C@H]2OC(=O)NCCOc2ccccc2)c1	-14.8%	7.8%
COc1ccc(CCN(C)CCCC(C#N)(c2cc(OC)c(OC)c(OC)c2)C(C)C)cc1OC (centres undefined)	31.6µM*	-10.1%
N[C@](CC1c2ccccc2Oc2ccccc21)(C(=O)O)[C@H]1C[C@@H]1C(=O)O	0.2%	21.3%
Nc1nccc(-c2c(-c3ccc(F)cc3)ncn2C2CCNCC2)n1	?	-12.8%
Cn1cc(C2=C(c3cn(CCCSC(=N)N)c4ccccc34)C(=O)NC2=O)c2ccccc21	15.8µM*	17.8µM*
Cc1ccccc1OCC(O)CNCCOc1ccc(C(N)=O)cc1 (centres undefined)	-3.7%	-1.0%
CN1C(=O)CC(=O)N(c2ccccc2)c2cc(Cl)ccc21	-10.5%	-10.6%
NCCCCCCNS(=O)(=O)c1cccc2c(Cl)cccc12	17.8µM*!	?
Nc1ncc(-c2cccc(S(N)(=O)=O)c2)c2scc(-c3ccc(F)c(Cl)c3)c12	3.15µM*	?
O=S1(=O)C=CCN1CCc1ccccc1	22.8%	-21.4%
C=C1OC(CO)(n2cnc3c(N)ncnc32)C(O)C1O (centres undefined)	-10.0%	-5.3%
COc1cc(=O)n2c(c1C(=O)N(C)Cc1nonc1C)CCN(Cc1ccc(C)cc1C)CC2	-15.7%	?
CCCC(=O)c1ccc(OCc2cn(CC(=O)c3ccc(O)cc3)nn2)cc1	17.4%	.
COc1ccc(-c2coc3cc(O)cc(O)c3c2=O)cc1	-6.2%	-10.1%
c1ccc(CCCN2CCN(CCOC(c3ccccc3)c3ccccc3)CC2)cc1	11.2µM*	28.2µM*
CC[C@]12CCCN3CCC4(c5ccccc5NC4C(C(=O)O)C1)C32 (some centres undefined)	?	-16.8%
C=C[C@]1(C)C[C@@H](OC(=O)CO)[C@]2(C)[C@H](C)CC[C@]3(CCC(=O)[C@H]32)[C@@H](C)[C@@H]1O	0.4%	-8.8%
CC[N+]1(CC)CCC(=C(c2ccccc2)c2ccccc2)C1C (centres undefined)	4.0%	-10.0%
CN(C(=O)COc1nc2ccccc2s1)c1ccccc1	3.3%	-3.3%
O[C@H](c1cc(C(F)(F)F)nc2c(C(F)(F)F)cccc12)[C@H]1CCCCN1	?	5.7%[17.8 µM]
Cc1cccc(O)c1	2.8%	-1.6%
CCCCC(CC)COC(=O)c1ccccc1O (centres undefined)	-0.3%	-21.9%
O=C(NC1CC1)c1ccc(NC(=O)C2CCC2)cc1	18.7%	19.6%
C=C1CCC(O)C/C1=C\C=C1/CCCC2(C)C1CCC2C(C)CCCC(C)C (centres undefined)	9.6%	?
SMILES	MARV entry inh	Lassa entry
Cc1ccccc1OC[C@H](O)CO	-4.1%[17.8 µM]	0.4%[17.8 µM]
COCOCCn1cc(CN2CCS(=O)(=O)N(Cc3ccc(-c4cccc(CO)c4)cc3)C(CC(C)C)C2=O)nn1 (centres undefined)	11.4%	-15.3%
Oc1cc2c(cc1O)C1c3ccc(O)c(O)c3OCC1(O)C2 (centres undefined)	3.98µM*	?
C=C1C(=C/C=C2\CCC[C@]3(C)[C@@H]([C@H](C)/C=C/[C@@H](O)C4CC4)CC[C@@H]23)C[C@@H](O)C[C@@H]1O	-24.8%	14.1µM*
CC(=O)[C@]1(O)CCC2C3CCC4=CC(=O)CC[C@@]4(C)C3CC[C@]21C (some centres undefined)	-5.6%	-6.9%
C[N+](C)(CCOc1ccccc1)Cc1cccs1	13.4%	-16.8%
CCC1(C2CCN(Cc3cc4ccccc4o3)CC2)NC(=O)N(CC2COc3ccccc3O2)C1=O (centres undefined)	31.6µM*	-30.0%
Cc1ccc(C(=O)NCCc2nnc3n2CCN(Cc2cc(C)cc(C)c2)CC3)cc1	-7.4%	-6.6%
C/C=C/C/C=C/CCC(=O)[C@H]1O[C@H]1C(N)=O	15.8µM*	15.8µM*
O=c1cc(-c2ccc(O)cc2O)oc2ccccc12	49.6%	7.8%
COc1ccc(CNc2cc(-c3ccccc3CN(C)C)ncn2)c(OC)c1	10µM*	0.6%
CCOC(=O)NN=C1C[C@@H](O)[C@@H](O)[C@@H]2[C@H]3C(=O)N(C[C@@H]4CCCO4)C(=O)[C@@H]3CC[C@H]12	5.7%[8.59 µM]	9.7%[8.59 µM]
CC(C)(CO)[C@@H](O)C(=O)NCCC(=O)O	14.4%	5.1%
COc1ccc(S(=O)(=O)N(CCO)c2ccccc2CN(C)CC=Cc2ccc(Cl)cc2)cc1	10µM*	11.2µM*
O=C(NCCc1ccccc1)c1ccc(-c2ccccc2Cl)o1	39.1%	6.9%
C[C@@H]1O[C@H](O[C@@H]2[C@H](C)O[C@H](O[C@@H]3[C@H](C)O[C@H](O[C@H]4CC[C@]5(C)[C@@H](CC[C@@H]6[C@H]5C[C@@H](O)[C@]5(C)[C@@H](C7=CC(=O)OC7)CC[C@]65O)C4)C[C@@H]3O)C[C@@H]2O)C[C@H](O)[C@@H]1O	0.891µM*	0.126µM*
CCN1CCC(C(=O)Nc2n[nH]c3nnc(-c4cccc(F)c4F)cc23)CC1	-42.3%	.
Cn1c2ccccc2c2c3c(c4c5ccccc5n(CCC#N)c4c21)CNC3=O	?	11.2µM*
CN(Cc1cnc2nc(N)nc(N)c2n1)c1ccc(C(=O)N[C@@H](CCC(=O)O)C(=O)O)cc1	15.3%	0.2%
C[C@H]1CO1	1.3%	2.1%
C[C@@H](C1=C(CCN(C)C)Cc2ccccc21)c1ccccn1	17.8µM*	?
CC(=O)OCCNC(=O)c1cccnc1	5.1%	2.4%
CC(=O)Oc1c2c(c(CC=C(C)C)c3c1C(=O)C1=CC4CC5C(C)(C)OC(C/C=C(\C)C(=O)O)(C4=O)[C@]15O3)OC(C)(CCC=C(C)C)C=C2 (some centres undefined)	2.82µM*	?
COC(=O)N[C@H](C(C(=O)OC)=C(C)NCc1ccccc1)c1cccc(F)c1	-11.0%[8.59 µM]	4.2%[8.59 µM]
Oc1ccc([C@@H]2CNCCc3c2cc(O)c(O)c3Cl)cc1	10.7%	-14.3%
SMILES	MARV entry inh	Lassa entry
CC(C)[C@@H]1CC[C@@H](C)CC1=O	-1.0%	-7.1%
O=C1O[C@H]([C@@H](O)CO)C(O)=C1O	2.0%	2.1%
COCC1=C2c3ccccc3[C@H](C[N+](=O)[O-])C(C(=O)OC)(C(=O)OC)C[C@@H]2n2c(=O)n(-c3ccccc3)c(=O)n2C1	-14.6%	7.08µM*!
NC1=NCCN1CC(=O)O	-1.7%	5.2%
CC(C)C[C@@H](CC(=O)N[C@@H](CCCN)CC(=O)N[C@@H]1CCCC[C@H]1C(=O)N[C@H](CC(=O)N[C@@H](CCC(=O)O)CC(=O)O)Cc1ccccc1)NC(=O)[C@@H]1CNCC[C@H]1N	-21.5%	-8.5%
Cc1cccc([C@@H]2CN(C)CCc3c2cc(O)c(O)c3Cl)c1	-16.7%	-4.7%
C[N+](C)(C)CCOC(N)=O	-6.4%	-17.6%
COc1cc(-c2c(OC)cccc2OC)cc2c1OCCN(C(=O)CCn1nc(C)cc1C)C2	-3.7%	-13.5%
